# Assay outcomes (PubChem BioAssay)
# dFosB activator = enhances mouse delta FosB homodimer DNA binding; P13346; purified delta FosB, TAMRA-CDK5 oligo fluorescence polarization; percent of positive-control signal above neutral wells; activation, % at 25 µM; actives 0.99% (n = 340,000); AID 493131;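 active = mean activation above about 17%, with every replicate also reaching it, limit read from the data, passing the limit was not always enough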
# Target sequence (P13346 whole entry, looked up): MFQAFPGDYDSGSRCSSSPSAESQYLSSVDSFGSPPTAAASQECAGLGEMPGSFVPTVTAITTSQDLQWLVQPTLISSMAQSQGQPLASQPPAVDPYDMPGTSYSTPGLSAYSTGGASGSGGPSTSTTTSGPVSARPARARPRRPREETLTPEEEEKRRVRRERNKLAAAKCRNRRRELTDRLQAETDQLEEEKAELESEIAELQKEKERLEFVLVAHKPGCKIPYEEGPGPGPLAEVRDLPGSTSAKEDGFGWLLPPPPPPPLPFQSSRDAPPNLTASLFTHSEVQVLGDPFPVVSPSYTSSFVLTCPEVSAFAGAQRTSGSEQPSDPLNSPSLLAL
# GSIS activator = GLuc luminescence reporter in INS-1E cells, primary screen for activators of glucose-dependent secretion of insulin | INS-1E GLuc reporter insulin secretion, 2-3 h | activation, % at 16.6 µM | actives 0.61% (n = 370,000);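 active = lowest replicate activation of at least 40%, so every replicate reaches that level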;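 also: 0% = median of neutral control wells and 100% = median of IBMX positive control wells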
# RAD52 inh = inhibitors of human RAD52 DNA annealing. P43351. recombinant RAD52 DNA annealing, FRET fluorescence. inhibition, % at 18.7 µM. actives 0.46% (n = 360,000);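 active = every replicate showing at least 50% inhibition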
# RAD54 branch = blocks human RAD54 Holliday junction branch migration | Q92698 | FAM/BHQ fluorescence | inhibition, % at 10.4 µM | actives 0.14% (n = 360,000);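 active = mean normalized replicate activity at least 40 and at least half of replicates scoring 40 or more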;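 also: 0% = median of neutral control wells and 100% = median of positive control wells; inhibitors cause a drop in the FAM fluorescence signal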
# MLL AF4-AF9 inh = MLL-AF4/AF9 protein interaction inhibition | AID 651704 | actives 0.47% (n = 350,000) | inhibition, % at 10 µM | AlphaScreen, biotin-AF4 peptide binding to FLAG-AF9;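 active = every replicate reaching a set inhibition limit, whatever the replicate mean, cut at about 25% in these data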;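 also: 0% = plate neutral control median and 100% = total signal loss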
# DENV2 CPE = protects cells from dengue virus 2 cytopathic effect; DENV2-infected cells, cytopathic effect rescue, plate reader; CPE inhibition, % at 9.99 µM; AID 651640; actives 1.7% (n = 350,000); in the data active = CPE inhibition above about 20%, passing the limit was not always enough; tested in BHK-21 cells;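 also: 0% = median of neutral control wells and 100% = median of positive control wells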
# Numbers without * were called inactive; ? = inconclusive; nt = no result given. This is a sample that favours compounds with a hit; in the whole collection about 3.1% have one here.
SMILES,dFosB activator,GSIS activator,RAD52 inh,RAD54 branch,MLL AF4-AF9 inh,DENV2 CPE
CCc1cnc(N2[C@@H](C#N)[C@@H](c3ccccc3)[C@@H]2CO)s1,nt,3,-31,-6,0,49*
C[C@H]1CN([C@@H](C)CO)C(=O)Cc2cc(NS(=O)(=O)c3cccs3)ccc2O[C@H]1CN(C)Cc1ccc2c(c1)OCO2,nt,-6,-4,-5,-1,104*
CCNC(=O)C[C@H]1CC[C@@H]2[C@H](COc3ccc(NC(=O)c4ccccc4)cc3C(=O)N2C)O1,nt,8,-11,-2,0,7
C[C@H](CO)N1C[C@H](C)[C@H](CN(C)C)Oc2cc(C#CC3CCCC3)ccc2S1(=O)=O,nt,12,29,-11,0,59*
Cc1ccc(C)c(NC(=O)NNC(=O)c2cc3ccccc3cc2O)c1,?,6,-32,-11,-3,?
O=c1ccn(C2CC(O)C(COC(c3ccccc3)(c3ccccc3)c3ccccc3)O2)c(=O)[nH]1 (stereo unspecified),nt,-25,-2,nt,4,47*
CCOC(=O)CC[C@H](NC(=O)Cn1cnc2c(OCc3ccccc3)ncnc21)C(=O)OCC,6,-15,-16,2,-1,27*
CNC[C@@H]1Oc2ncc(C#Cc3cccc(OC)c3)cc2C(=O)N([C@@H](C)CO)C[C@@H]1C,nt,-5,37,-10,10,4
C[C@@H]1CCCCO[C@H](CN(C)C(=O)CCCN(C)C)[C@H](C)CN([C@@H](C)CO)C(=O)c2cc(NC(=O)c3ccncc3)ccc2O1,nt,41,nt,6,nt,7
Cc1[nH]c2ccccc2c1/C=N/Nc1ccccn1,nt,2,19,nt,26*,6
CCCNc1c(NS(=O)(=O)c2ccc(C(C)(C)C)cc2)c(=O)oc2ccccc12,3,-3,1,-11,0,5
Cn1c(=O)[nH]c(=O)c2c1nc(N1CCCCC1)n2C/C=N/Nc1ccc(C(=O)O)cc1,-4,49*,-40,-20,-10,-6
CO[C@H]1CN(C)C(=O)c2cc(NC(=O)Nc3ccccc3Cl)ccc2OC[C@H](C)NC[C@H]1C,nt,-1,5,0,1,-2
Cc1cc(C)n(/C(=C\N(C)C)C(=O)c2ccc(Cl)cc2)n1,-7,19,0,-5,-1,13
C/C=C/c1ccc([C@H]2[C@@H](CO)N(C(=O)CC)[C@H]2CN(C)Cc2cncnc2)cc1,nt,3,-7,nt,-3,2
COc1ccc(-c2cnc3c(c2)C(=O)N([C@@H](C)CO)C[C@@H](C)[C@@H](CN(C)C(=O)CN(C)C)O3)cc1,nt,22,-4,14,-2,-3
NC(=O)[C@@H]1CCCN1C(=O)[C@H](CCc1ccccc1)NC(=O)[C@H]1O[C@@H](n2cnc3c(N)ncnc32)[C@H](O)[C@@H]1O,nt,37,-4,nt,nt,40*
CC(C)CN(C(=O)COC(=O)c1cncc(Br)c1)c1c(N)n(Cc2ccccc2)c(=O)[nH]c1=O,0,-3,-17,4,-2,14
CCCC(=O)Nc1ccc2c(c1)C(=O)N(C)C[C@@H](OC)[C@H](C)CN(C(=O)c1ccccn1)[C@H](C)CO2,nt,6,-7,8,0,3
CCCNc1c(NS(=O)(=O)c2ccc(C)cc2C)c(=O)oc2ccccc12,-13,-20,-16,-21,-1,7
CC(C)/C(=N\NC(=O)Nc1ccccc1)c1ccccc1,-9,nt,nt,-19,nt,nt
Cc1cccc(C(=O)NCc2nnc(SCC(=O)N3CCN(c4ccccc4)CC3)n2C)c1,-1,9,nt,-6,nt,nt
Cc1ccc2oc(C(=O)N(Cc3ccncc3)CC3CCCO3)c(C)c2c1 (stereo unspecified),-9,2,-31,12,0,47*
CCOc1ncccc1C(=O)Nc1ccccc1F,-6,77*,-9,-1,-7,0
CCCNC(=O)N1C[C@@H](O)COC[C@@H]2O[C@@H](CC(=O)N3CCOCC3)CC[C@H]21,nt,20,10,-11,-3,0
SMILES,dFosB activator,GSIS activator,RAD52 inh,RAD54 branch,MLL AF4-AF9 inh,DENV2 CPE
COCC(=O)Nc1ccc2c(c1)[C@H]1C[C@@H](CC(=O)N3CCc4ccccc4C3)O[C@H](CO)[C@H]1O2,nt,3,-7,7,-1,-4
Cc1ccc(S(=O)(=O)N2CCN(C(=O)COC(=O)Cc3ccc(Cl)cc3)CC2)c(C)c1,-5,-45,-5,20,-2,25*
CCCN1[C@@H]2c3ccc(-c4cccnc4)c(=O)n3C[C@@H]2[C@@H](CO)[C@@H]1C(=O)NCCN1CCCC1,nt,-4,-107,-17,-1,nt
COc1ccccc1NC(=O)N1CC(=O)N2[C@H](C1)[C@@H](c1ccc(C#CC(C)C)cc1)[C@@H]2CO,nt,-9,8,nt,2,3
CCCCCCCC1c2c(c(C)c(C)oc2=O)Oc2c(C)c(C)oc(=O)c21,-3,-5,-7,-4,nt,89*
COc1ccc(C2CC(c3ccccc3O)=NN2C(=O)c2ccccc2)cc1OC (stereo unspecified),-9,-13,-8,13,41*,4
O=C(COC(=O)C1CCN(c2ccc(C(F)(F)F)cn2)CC1)c1ccccc1,-3,20,-20,4,-6,-11
COc1ccc(/C=C2\SC(=S)N(CCCC(=O)N3CCN(C)CC3)C2=O)cc1,-7,-8,19,14,21,4
O=C(Oc1ccc2c(c1)OCO2)c1cc2c(s1)CCC2,0,46*,nt,21,nt,nt
C[C@H]1CN([C@@H](C)CO)C(=O)c2cc(C#CCN(C)C)cnc2O[C@@H]1CN(C)Cc1cccc(C(=O)O)c1,nt,11,-28,-4,-2,?
CCN(CC)CCNC(=O)c1ccc2c(c1NCCO)C(=O)c1ccccc1C2=O,nt,-19,87*,122*,16,-15
Cc1ccc(CNC(=O)c2cccc3c2C(=O)c2ccc(N4CCOCC4)cc2S3(=O)=O)cc1,1,-5,-175,-8,2,31*
COC(=O)C[C@H]1C[C@@H]2c3cc(NC(=O)C4CCC4)ccc3O[C@@H]2[C@@H](CO)O1,nt,0,0,-7,-2,-4
COc1ccc(NC(=O)N(C)C[C@@H]2Oc3ccc(NC(=O)Nc4ccc(F)cc4)cc3CC(=O)N([C@@H](C)CO)C[C@@H]2C)cc1,nt,-4,-5,6,0,50*
CC(C)(O)C#Cc1ccc([C@@H]2[C@H](CO)N3CCCCN(S(C)(=O)=O)C[C@@H]23)cc1,nt,1,-15,-12,-2,37*
COc1ccc(S(=O)(=O)Nc2ccc3c(c2)C(=O)N([C@@H](C)CO)C[C@H](C)[C@@H](CN(C)C(=O)Cc2ccccc2)OCCCC[C@@H](C)O3)cc1,nt,-26,2,-4,-1,26*
c1ccc(C2=Nc3c(ccc4ccccc34)C(c3ccncc3)=NN2)cc1,-1,nt,-7,nt,34*,-1
CC(C)c1cc(-c2cc(C(=O)NCc3ccccc3)on2)nc(NC2CCCC2)n1,8,nt,-12,-11,1,22*
